Data as given in PubChem BioAssay AID1559 (National Center for Advancing Translational Sciences (NCATS), 2009).
Results filed as inconclusive are left out. Entries that show only a call come without a potency. The source made the active and inactive calls. Calls come from the whole dose curve; as a rule, active = well fitted curve in the direction sought with a large enough effect; inconclusive = small, poorly fitted or top-dose-only effect, or another doubt; inactive = no such curve, though single readings can be large or run the other way.

Molecular target: Microtubule-associated protein tau (Homo sapiens) (UniProt P10636)
Sequence (P10636 561-689 P618L limits assumed): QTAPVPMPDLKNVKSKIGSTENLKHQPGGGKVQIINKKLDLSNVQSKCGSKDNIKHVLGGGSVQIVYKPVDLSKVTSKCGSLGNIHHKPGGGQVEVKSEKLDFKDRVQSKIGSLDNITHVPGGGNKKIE
Assay: Confirmation Concentration-Response Assay for Inhibitors of Tau Fibril Formation, Fluorescence Polarization
Details: recombinant tau K18 P301L (four-repeat tau fragment) heparin fibrillization, Alexa594 FP; series mostly up to 57.1 µM
Excerpt: NIH Molecular Libraries Probe Production Network [MLPCN] NIH Chemical Genomics Center [NCGC] MLPCN Grant: X01 MH083262-01 Assay Provider: Carlo Ballatore, University of Pennsylvania NCGC Assay Overview: The microtubule-associated protein tau is an abundant protein in the axons of neurons that stabilizes microtubules. With its ability to modulate microtubule dynamics, tau contributes directly or indirectly, to key structural and regulatory cellular functions. Particularly important is the influence tau exerts on axonal transport, which allows signaling molecules, trophic factors and other essential cellular constituents to travel along the axons. Under pathological conditions, tau becomes sequestered into insoluble aggregates called neurofibrillary tangles. This phenomenon is believed to have pathological consequences by promoting axonal transport deficits that ultimately lead to synaptic dysfunction and neuronal loss. To identify inhibitors of tau aggregation, a heparin-induced tau fibril formation assay was used that employed a recombinantly expressed fragment of tau, K18 (Q242-E372), bearing a P301L mutation (Gustke et al. 1994; Hong et al. 1998). […] Gustke, N., B. Trinczek, et al. (1994). "Domains of tau protein and interactions with microtubules." Biochemistry 33(32): 9511-22. Hong, M., V. Zhukareva, et al. (1998). "Mutation-specific functional impairments in distinct tau isoforms of hereditary FTDP-17." Science 282(5395): 1914-7. Li, W. and V. M. Lee (2006). "Characterization of two VQIXXK motifs for tau fibrillization in vitro." Biochemistry 45(51): 15692-701. von Bergen, M., S. Barghorn, et al. (2001). "Mutations of tau protein in frontotemporal dementia promote aggregation of paired helical filaments by enhancing local beta-structure." J Biol Chem 276(51): 48165-74.
For screening, 2 uL/well human K18 P301L (15 uM unlabeled and 0.24 uM Alexa 594-labeled tau final concentrations) in reagent buffer (100 mM sodium acetate pH 7) was dispensed into black solid 1536-well plates (Grenier) using a solenoid-based dispenser. Following transfer of 23 nL compound or DMSO vehicle by a pin tool, 2 uL/well heparin (20 uM final concentration) in reagent buffer was added and the plate centrifuged 15 s at 1000 RPM. Plates were incubated 6 hr at 37 C and then 1 uL/well ThT (30 uM final concentration) was added. After a 1 hr ambient incubation, the plates were read by an Envision (Perkin Elmer) to monitor Alexa 594 FP (555 nm excitation and 632 nm emission). Keywords: NIH Roadmap, MLPCN, MLI, MLSMR, NCGC, qHTS, tau, tauopathies, Alzheimer's disease, fibril, neurodegeneration, aggregation

| SMILES | Potency |
| --- | --- |
| Nc1scc2c(C(=O)O)nn(-c3ccccc3)c(=O)c12 | 7.08 µM (active) |
| O=C(Nc1ccccc1)Nc1ccccc1 | inactive |
| Cc1[nH]c(=O)c(C#N)cc1-c1ccncc1 | inactive |
| CCOC(=O)c1nn(-c2ccccc2F)c(=O)c2c(N)scc12 | inactive |
| O=C(Nc1nnc(S(=O)(=O)Nc2ccccc2)s1)C1CCCCC1 | inactive |
| COc1ccc2c(c1)c(CC(=O)Nc1ccc(C(C)=O)cc1)c(C)n2C(=O)c1ccc(Cl)cc1 | inactive |
| O=C(CSc1nc2scc(-c3ccco3)c2c(=O)n1-c1ccccc1)N1CCOCC1 | inactive |
| CCOC(=O)c1nn(-c2ccccc2)c(=O)c2c(N)sc(C)c12 | inactive |
| CCOC(=O)c1nn(-c2cccc(C(F)(F)F)c2)c(=O)c2c(N)scc12 | inactive |
| O=C(Nc1nc2ccc(S(=O)(=O)N3CCCC3)cc2s1)c1ccc(F)cc1 | inactive |
| CN(c1ccccc1)S(=O)(=O)c1nnc(NC(=O)COc2ccccc2)s1 | inactive |
| CCOC(=O)c1nn(-c2ccc(OC)cc2)c(=O)c2c(NC(=O)Cc3ccccc3)scc12 | inactive |
| O=S(=O)(c1ccc(NC(=S)N/N=C/c2ccc(N3CCOCC3)cc2)cc1)N1CCOCC1 | inactive |
| CC(C)c1ccc(NS(=O)(=O)c2ccc3[nH]cc(C(=O)NCCc4ccccc4)c(=O)c3c2)cc1 | inactive |
| O=C(Cc1ccccc1)Nc1sc2c(c1C(=O)Nc1cccc(Cl)c1)CCCC2 | inactive |
| COc1ccc2c(c1)c(CC(=O)N1CCOCC1)c(C)n2C(=O)c1ccc(Cl)cc1 | inactive |
| COC(=O)c1c(N)sc2c1C(C(=O)OC)CC2 (configuration not stated) | inactive |
| CC1CCc2c(sc(NC(=O)Cc3ccccc3)c2C(=O)Nc2ccc(Cl)cc2)C1 (configuration not stated) | inactive |
| Cc1ccc(SCc2cc(=O)n(C)[nH]2)cc1 | inactive |
| CCOC(=O)c1ccc(-n2nc(C(=O)OCC)c3csc(N)c3c2=O)cc1 | inactive |
| O=S(=O)(c1ccc2nc(-c3ccco3)c(-c3ccco3)nc2c1)N1CCOCC1 | 7.94 µM (active) |
| COc1ccc(CNC(=O)Cn2nc(C)n3cccc3c2=O)cc1 | inactive |
| COc1cc(/C=N/N=C2/NC(=O)C(CC(=O)O)S2)ccc1OCc1ccc(Cl)cc1 (configuration not stated) | inactive |
| Cn1[nH]c(CSc2ccc(Cl)cc2)cc1=O | inactive |
| Cc1nc2ccccc2oc1=O | inactive |
| Cc1sc(N)c2c(=O)n(-c3ccccc3)ncc12 | inactive |
| COc1ccc(NC(=O)c2c(NC(=O)Cc3ccccc3)sc3c2CCCC3)cc1 | inactive |
